Assay outcomes from PubChem.
This is a sample that favours compounds with a hit; in the whole collection about 1.7% have one here.
PTHR1 ag: qHTS for PTHR1 Agonists: Primary Screen | Parathyroid hormone/parathyroid hormone-related peptide receptor (Homo sapiens), Q03431 | HEK293 GP2 PTHR1 cells, GloSensor cAMP luminescence, 1 h | Potency, µM (series often up to 115 µM), usual class: activators | 410,000 compounds, 0.075% hits; further: nearly all actives have a fitted effect of over 55% in size
Target sequence (Q03431 whole entry, looked up): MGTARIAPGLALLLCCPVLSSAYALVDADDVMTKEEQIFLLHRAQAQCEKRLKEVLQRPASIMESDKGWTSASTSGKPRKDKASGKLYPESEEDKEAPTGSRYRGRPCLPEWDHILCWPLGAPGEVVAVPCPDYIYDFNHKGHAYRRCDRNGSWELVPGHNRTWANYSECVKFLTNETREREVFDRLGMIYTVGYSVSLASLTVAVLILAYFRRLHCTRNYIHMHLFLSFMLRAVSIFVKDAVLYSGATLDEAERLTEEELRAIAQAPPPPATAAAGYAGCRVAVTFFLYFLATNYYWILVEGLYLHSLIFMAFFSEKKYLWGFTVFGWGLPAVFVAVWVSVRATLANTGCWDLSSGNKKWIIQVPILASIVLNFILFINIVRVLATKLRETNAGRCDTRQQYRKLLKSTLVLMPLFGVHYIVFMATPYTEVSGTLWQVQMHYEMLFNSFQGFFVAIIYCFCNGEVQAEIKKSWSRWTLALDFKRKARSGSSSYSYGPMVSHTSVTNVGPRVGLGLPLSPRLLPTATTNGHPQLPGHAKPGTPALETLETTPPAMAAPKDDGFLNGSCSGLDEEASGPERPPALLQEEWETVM
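HEK-293-derived GP2 cells expressing PTHR1 and a GloSensor cAMP reporter, 3,000/well, plated overnight, given luciferin plus IBMX (each 0.5 mM as added) for 1 h at 37 °C, then compound for 1 h at 37 °C. Luminescence was read after 15 min at room temperature.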
GLP1R ag: qHTS of GLP-1 Receptor Agonists; Potency, µM (highest dose often 45.6 µM), usual class: activators; HEK293 GLP-1R CRE-luciferase, luminescence, 4-6 h; cells express a hypersensitive GLP-1R form; Glucagon-like peptide 1 receptor (Homo sapiens), P43220; 380,000 compounds, 0.007% hits
GLP-1R inv ag: qHTS of GLP-1 Receptor Inverse Agonists (Inhibition Mode) | Glucagon-like peptide 1 receptor (Homo sapiens), P43220 | Potency, µM (series often up to 38.3 µM), actives largely listed as inhibitors | 410,000 compounds, 1.6% hits | AID 624417, 2012 | HEK293 GLP-1R CRE-luciferase, luminescence, 24 h; GLP-1R form is constitutively active; further: nearly all actives have a fitted effect of over 55% in size
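Assay principle: reduced luminescence from a cAMP-responsive reporter in HEK293 cells co-expressing a constitutively active GLP-1R. Conditions: 24 hr compound incubation, 37 deg C, 5% CO2.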
HEK293 tox: qHTS of GLP-1 Receptor Inverse Agonists: Cytotox Screen | HEK293 cAMP-luciferase reporter cells, luminescence, 24 h | Potency, µM (series often up to 38.3 µM), actives largely listed as inhibitors | 410,000 compounds, 0.13% hits;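 further: loss of luciferase light is scored as toxicity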
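Seeding density was 200 cells/uL; after overnight-length (12 h) culture, 23 nL compounds went on for 24 h at 37 °C. Readout used a luciferase detection reagent, luminescence taken after 12 min at room temperature.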
Each line names hits and unclear results; the compound was inactive in the other large screens. The call rests on the fitted dose curve; in most records, active means well fitted curve in the direction sought with a large enough effect; inconclusive means small, poorly fitted or top-dose-only effect, or another doubt; inactive means no such curve, though single readings can be large; an effect the other way counts as inactive or inconclusive.

CCC(C)n1c(SCc2ccc(F)cc2Cl)nc2ccsc2c1=O (centres undefined)	none (no result: GLP1R ag)
O=C(Nc1ccc(Cl)cc1)Nc1cccc(C(=O)O)c1	GLP-1R inv ag 1µM
COc1ccc(-c2nc(SCC(=O)c3ccc(OC)c(Br)c3)n[nH]2)cc1	GLP-1R inv ag inconclusive, HEK293 tox inconclusive (no result: GLP1R ag)
CCC(C)(C)n1nnnc1CN1CCN(C(c2ccccc2)c2ccccc2)CC1	GLP-1R inv ag 10µM
CN(C)CCCN(C(=O)c1ccc(S(=O)(=O)N(C)Cc2ccccc2)cc1)c1nc2cc3c(cc2s1)OCO3	GLP-1R inv ag 7.1µM, HEK293 tox inconclusive
CCCS(=O)(=O)c1ncc(Cl)c(C(=O)N(Cc2ccccc2)Cc2ccco2)n1	GLP-1R inv ag 12.6µM, HEK293 tox 10µM (no result: GLP1R ag)
CCOc1ccc(-c2c(C(=O)N/N=C/c3ccc(C)s3)nnn2-c2nonc2N)cc1	GLP-1R inv ag 11µM
CCCCn1c(N)c(N(CCOC)C(=O)CSCc2ccc(Cl)c(Cl)c2)c(=O)[nH]c1=O	none
Cc1ccc(Cc2c(-c3ccc(C)cc3)nc3ccc(Cl)cn23)cc1	GLP-1R inv ag 10µM
CCOc1ccc(Oc2nc(NCC(C)C)nc(NC(C)(C)C)n2)nn1	none (no result: GLP1R ag)
CCC(CCCO)CCC[C@H](C)CCC1OCCO1 (some centres undefined)	GLP-1R inv ag 8.91µM
Nc1ccn([C@@H]2O[C@H](CO)[C@H](O)C2(F)F)c(=O)n1	none (no result: PTHR1 ag, GLP-1R inv ag, HEK293 tox)
CCOc1ccc(-n2c(SCC(=O)Nc3cc(C)ccc3C)nc3c([nH]c4ccccc43)c2=O)cc1	none
Cc1ccc(NC(=O)C(Cc2ccccc2)n2cccc2)cc1 (centres undefined)	GLP-1R inv ag inconclusive
CC(C)Cc1ccc(C(C)C(=O)Nc2cccnc2)cc1 (centres undefined)	GLP-1R inv ag 7.9µM
Clc1ccc(Cn2c(/C=C/c3ccco3)nc3ccccc32)cc1	GLP-1R inv ag inconclusive
Cc1ccc(NS(=O)(=O)c2ccc(-n3cccn3)cc2)c(C)c1	GLP-1R inv ag 10µM
CCCOc1ccc(Oc2nc(NCC(C)C)nc(N(C)C)n2)nn1	none (no result: GLP1R ag)
Cc1cccc(C2c3[nH]c4ccccc4c3CCN2C(=O)Cc2nc(-c3ccccc3)n[nH]2)n1 (centres undefined)	GLP-1R inv ag 11µM
CCOC(=O)c1c(CC(C)C)csc1NC(=O)c1ccccc1C(=O)O	GLP-1R inv ag 11µM
CSc1cccc(N2C(=O)N(CC(=O)NCc3ccccc3Cl)c3ccccc3S2(=O)=O)c1	none
CCOc1ccc(NC(=O)N2CC(C)OC(C)C2)cc1 (centres undefined)	none
Cc1ccc(NC(=S)N=Nc2c(O)[nH]c3ccccc23)cc1	GLP-1R inv ag inconclusive, HEK293 tox 4µM
O=C(c1ccccc1)N(Cc1ccccc1)Cc1ccccc1	GLP-1R inv ag inconclusive
O=C1SC(SCc2ccccc2)=N/C1=C\c1ccco1	PTHR1 ag 0.32µM
Cc1ccc2nc(N(CCCN(C)C)C(=O)c3ccc(S(=O)(=O)N4CCCCCC4)cc3)sc2c1	GLP-1R inv ag inconclusive, HEK293 tox inconclusive
CCC(Sc1ncccc1C(=O)Oc1ccccc1Cl)C(=O)Nc1ccccc1OC (centres undefined)	none (no result: GLP1R ag)
COc1ccc(OC)c(NC(=S)NCCC(c2ccccc2)c2ccccc2)c1	GLP-1R inv ag 8.9µM
COc1cccc(NC(=O)C(Cc2ccccc2)n2cccc2)c1 (centres undefined)	GLP-1R inv ag 11µM
CC[C@]12c3[nH]c4cc(-c5ccco5)ccc4c3CCN1C(=O)[C@@H](CC(=O)NCCC1=CCCCC1)C[C@@H]2C(=O)N1CCN(C(=O)c2ccco2)CC1	GLP-1R inv ag 7.9µM
O=C(NCCc1ccc(F)cc1)NC12CC3CC(CC(C3)C1)C2	GLP-1R inv ag inconclusive
Cc1cccc(Cn2cc(C(=O)c3ccccc3)c(=O)c3cc4c(cc32)OCO4)c1	none (no result: GLP1R ag)
COc1cc(C)c(Cl)c(C)c1S(=O)(=O)NC1CC(C)(C)NC(C)(C)C1	GLP-1R inv ag 5.6µM
Cc1ccc(Cn2c(/C=C/c3ccco3)nc3ccccc32)cc1	GLP-1R inv ag 11µM
COCCNC(=O)C(c1ccco1)N(C(=O)Cn1nnc2ccccc21)c1ccccc1C (centres undefined)	GLP-1R inv ag inconclusive
CCOc1ccccc1NC1(c2ccccc2)C(=O)c2ccccc2C1=O	none
O=C(OCc1ccccc1)N(CCF)c1cn(Cc2ccccc2)c(=O)n(Cc2ccccc2)c1=O	GLP-1R inv ag 10µM
CCOC(=O)c1c(S(=O)(=O)N2CCC(C(=O)N3CCN(c4cccc(C)c4C)CC3)CC2)c(C)n(C)c1C	GLP-1R inv ag inconclusive (no result: GLP1R ag)
CCOC(=O)C(NC(=O)c1ccccc1Cl)(Nc1ccc(C)c(C)c1)C(F)(F)F (centres undefined)	none
O=C(CSc1nc(-c2ccc(Cl)cc2)cs1)Nc1cccc([N+](=O)[O-])c1	GLP-1R inv ag 10µM
COc1ccc(N2CCN(c3oc(/C=C/c4ccccc4OC)nc3C#N)CC2)cc1	none (no result: GLP1R ag)
C[C@@H]1CCCCO[C@H](CN(C)Cc2ccc3c(c2)OCO3)[C@H](C)CN([C@@H](C)CO)C(=O)c2cc(NC(=O)c3ccccc3)ccc2O1	GLP-1R inv ag inconclusive
COc1cccc(CNC(=O)COCc2cc(-c3ccc4c(c3)OCO4)on2)c1	GLP-1R inv ag inconclusive (no result: GLP1R ag)
CNc1ccccc1C(C)(C)c1cc(C)[nH]n1	GLP-1R inv ag inconclusive
CC1CCC(N(C)C(=O)CN2C(=O)NC(c3ccccc3)(c3ccccc3)C2=O)CC1 (centres undefined)	GLP-1R inv ag 10µM
CCOc1ccc(CN2CCN(Cc3ccc4c(c3)c3ccccc3n4CC)CC2)cc1	GLP-1R inv ag 6.3µM (no result: GLP1R ag)
COc1ccc(CCNC(=O)CCCn2c(=O)c3ccccc3n(Cc3ccccc3)c2=O)cc1OC	none
CC1(C)CC(=O)c2cc(C(=O)NNc3ccccc3)c(=O)n(-c3ccccc3)c2C1	GLP-1R inv ag 1µM
Cc1cnc(NC(=O)c2ccc(OCC3CCCO3)cc2)s1 (centres undefined)	GLP-1R inv ag 5µM
Cc1cccn2c(=O)c3cc(C(=O)NCCc4ccc(S(N)(=O)=O)cc4)n(C)c3nc12	none (no result: GLP1R ag)
Cc1cc(C)c(NC(=O)CN2C(=O)c3cccnc3Oc3ccc(C)cc32)c(C)c1	none (no result: GLP1R ag)
O=C(NCC(c1ccco1)N1CCCC1)c1cc2cc(Cl)ccc2o1 (centres undefined)	GLP-1R inv ag 10µM
O=C(CN1C(=O)COc2ccc(S(=O)(=O)N3CCCC3)cc21)NCCc1ccc(Cl)cc1	none (no result: GLP1R ag)
